DAX1 inh-1: DAX1 (NR0B1) inhibition, primary screen; HEK293T StAR-luciferase reporter, SF-1/DAX-1 repression relief; inhibition, % at 6.8 µM; hit rate 1.1% among 370,000;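 active means inhibition above the mean over all tested compounds plus 3 SD, cut at about 3.6% in these data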;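 further: higher inhibition means more luminescence from relief of DAX-1 repression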
hcDAF12 agonist: activators of H. contortus DAF-12 nuclear receptor. HEK293 hcDAF-12 lit1-tk-luc reporter, luminescence; 0% DMSO, 100% Δ7-dafachronic acid. hit rate 1.4% among 370,000. activation, % at 6.8 µM. AID 652067;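 active means activation above the mean of all tested compounds plus 3 SD, cut at about 5.5% in these data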
ssDAF-12 act: S. stercoralis DAF-12 activation, primary screen | HEK293 ssDAF-12/GRIP1 lit1-tk-luc reporter, luminescence; % of 3 µM dafachronic acid response | activation, % at 6.8 µM | hit rate 1% among 370,000;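 active means activation above the mean over all tested compounds plus 3 SD, cut at about 0.9% in these data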
DAX1 inh-2: inhibits human nuclear receptor DAX1; P51843; HEK293 Gal4-DAX1 luciferase reporter, luminescence; inhibition, % at 6.75 µM; hit rate 0.99% among 340,000;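 active means inhibition above the mean over all tested compounds plus 3 SD, cut at about 4.2% in these data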;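 further: inhibition shows as a rise in luminescence from relieved DAX1 repression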
hgDAF12 agonist: hgDAF-12 agonism, primary luciferase screen. HEK293 GAL4-hgDAF12 UAS-luciferase reporter, agonist luminescence; normalized to butyrate control. activation, % at 6.8 µM. hit rate 1.8% among 370,000;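 active means activation above a cutoff set at the mean of all screened compounds plus 3 SD, cut at about 10% in these data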
hgDAF12 conf: confirmation of H. glycines DAF-12 agonists | activation, % at 6.8 µM | hit rate 80% among 3,300 | HEK293 GAL4-hgDAF12 luciferase reporter, agonist mode; percent of butyrate response | shares compounds with hgDAF12 agonist;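 active means mean activation over triplicate wells above the hit cutoff derived from the earlier primary screen, cut at about 11% in these data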
LXRb DAF12 ctr: activates human LXR-beta, counter-screen for DAF-12 agonists | shares compounds with hgDAF12 agonist | HEK293 Gal4-LXR luciferase reporter, 24 h | activation, % at 6.8 µM | 3,300 tested, under 10 active | AID 743051;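 active means mean activation of the triplicate above a set limit carried over from the primary screen, none filed active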
Target sequence (P55055 whole entry, looked up, the tested form may be a part): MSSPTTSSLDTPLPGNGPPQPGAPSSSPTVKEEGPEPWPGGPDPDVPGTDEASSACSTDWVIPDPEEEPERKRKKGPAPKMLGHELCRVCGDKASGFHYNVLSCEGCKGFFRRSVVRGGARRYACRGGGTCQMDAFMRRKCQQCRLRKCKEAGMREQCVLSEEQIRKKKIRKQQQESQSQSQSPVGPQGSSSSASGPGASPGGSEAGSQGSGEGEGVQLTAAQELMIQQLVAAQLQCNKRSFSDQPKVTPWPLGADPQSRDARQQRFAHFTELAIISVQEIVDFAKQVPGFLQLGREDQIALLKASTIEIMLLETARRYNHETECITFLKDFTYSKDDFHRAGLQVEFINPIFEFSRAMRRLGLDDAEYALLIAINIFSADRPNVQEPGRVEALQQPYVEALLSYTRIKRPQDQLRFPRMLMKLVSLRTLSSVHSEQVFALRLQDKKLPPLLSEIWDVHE
Of the large screens only hits and unclear results are named; the others gave an inactive call (follow-up assays come after a bar, where shown). Shown are actives, neighbours in structure and some others; about 4.1% of the full set was active somewhere.

Clc1cccc(Cc2c(-c3cccc(Br)c3)nc3ccc(Cl)cn23)c1	none (no result: DAX1 inh-2)
O=C(Nc1ccccc1F)c1ccc(CSc2ncccn2)cc1	hgDAF12 agonist 16.4 | hgDAF12 conf 14.7 | LXRb DAF12 ctr inactive
Cc1cc(C)nc(NC(=S)Nc2cccc(F)c2)c1	none
Cc1ccccc1CNC(=O)C1CCCN(c2ncccn2)C1 (configuration not stated)	none (no result: DAX1 inh-2)
O=C(Nc1ccc(-c2cn3ccsc3n2)cc1)C1CCCC1	hgDAF12 agonist 16.2 | hgDAF12 conf 18.1 | LXRb DAF12 ctr inactive
COc1ccc(C(CC(=O)Nc2nccs2)n2cccc2)cc1 (configuration not stated)	ssDAF-12 act 0.9, hgDAF12 agonist 16 | hgDAF12 conf 16 | LXRb DAF12 ctr inactive
CN[C@H]1C[C@H]2c3[nH]c4cccc(-c5cccc(C)c5)c4c3CCN2C(=O)[C@H]1[C@H](C)O	none (no result: DAX1 inh-2)
O=C(O)CSC1CC(=O)N(c2ccc(F)cc2)C1=O (configuration not stated)	none
O=C(/C(C=Nc1cc2c(oc1=O)CCCC2=O)=C(\O)c1ccccc1)c1ccccc1	hgDAF12 agonist 13.6 | hgDAF12 conf inactive | LXRb DAF12 ctr inactive
Cc1ccc(C(C)(C)NC(=O)C2CCC(=O)N(C3CCCCCC3)C2)cc1 (configuration not stated)	hcDAF12 agonist 6.0, hgDAF12 agonist 13.4 | hgDAF12 conf 14.0 | LXRb DAF12 ctr inactive
Cc1cc(OCc2nc(-c3cccs3)no2)cc(C)c1Cl	none
C/C(=N\Nc1nncc2ccccc12)c1cccc(OC(F)F)c1	hcDAF12 agonist 6.1, hgDAF12 agonist 18.1 | hgDAF12 conf 20.3 | LXRb DAF12 ctr inactive
O=C(COc1cccc2cccnc12)Nc1nccs1	hgDAF12 agonist 14 | hgDAF12 conf 10 | LXRb DAF12 ctr inactive
Cc1ccc2nc(-c3ccc(N4C(=N)SC5CS(=O)(=O)CC54)cc3)sc2c1 (configuration not stated)	hgDAF12 agonist 14 | hgDAF12 conf 13 | LXRb DAF12 ctr inactive
O=C(Nc1ccc(F)cc1)C(c1ccncc1)N1CCN(c2cccc(C(F)(F)F)n2)CC1 (configuration not stated)	none (no result: DAX1 inh-2)
CCn1nc(C)cc1C(=O)N1CCc2c([nH]c3ccccc23)C1c1cc(F)ccc1F (configuration not stated)	hcDAF12 agonist 6.2, hgDAF12 agonist 14 (no result: DAX1 inh-2) | hgDAF12 conf 13 | LXRb DAF12 ctr inactive
Cc1ccc(C(=O)N/N=C/C2=Cc3ccccc3OC2C)cc1 (configuration not stated)	none
Nc1[nH]c(N=NC(=O)c2ccccc2)c2ccccc12	none
COc1cc(NC(=O)C2CCCN(S(=O)(=O)c3ccccc3[N+](=O)[O-])C2)cc(OC)c1 (configuration not stated)	none (no result: DAX1 inh-2)
Cc1ccc(N=Nc2c(N)nn(-c3ccccc3)c2N)cc1	ssDAF-12 act 0.9, hgDAF12 agonist 20 | hgDAF12 conf 25 | LXRb DAF12 ctr inactive
Cc1ccccc1S(=O)(=O)Nc1nc2ccccc2nc1N1CCc2ccccc2C1	hgDAF12 agonist 14.4 | hgDAF12 conf inactive | LXRb DAF12 ctr inactive
Cc1ccc(OCC(=O)N2CCCCCCC2)cc1C	none
N/C(=N\OC(=O)COc1cc(Cl)c(Cl)cc1Cl)c1ccccn1	hgDAF12 agonist 14 (no result: DAX1 inh-2) | hgDAF12 conf 12 | LXRb DAF12 ctr inactive
COC(=O)[C@@]12CCCCC3=C1N(CCC3)C(=O)[C@H]2CC(=O)NCC1CCCCC1	none (no result: DAX1 inh-2)
Fc1ccc(/C=N/Nc2nccnc2Cl)cc1	DAX1 inh-2 6.1, hgDAF12 agonist 14.0 | hgDAF12 conf inactive | LXRb DAF12 ctr inactive
Cc1nc(Cl)sc1C(=O)Nc1ccc(F)cc1	none
CNc1ncc(C(=O)c2ccc(Br)cc2)s1	hgDAF12 agonist 26.2 | hgDAF12 conf 15.9 | LXRb DAF12 ctr inactive
Cc1ccc(O)c(C2=Nc3ccccc3N=C(c3cccs3)C2)c1	none
O=C(NCCSc1ccccc1)c1ccccc1F	hcDAF12 agonist 5.8, hgDAF12 agonist 13 | hgDAF12 conf 13 | LXRb DAF12 ctr inactive
C=CCN1C=CC(=C/C=C(/C#N)C(=O)OCC)C=C1	hcDAF12 agonist 5.6, hgDAF12 agonist 15.8 | hgDAF12 conf 15.5 | LXRb DAF12 ctr inactive
CC(=O)C1=CCC(c2ccc(Cl)cc2)N(S(=O)(=O)c2ccccc2)C1 (configuration not stated)	none (no result: DAX1 inh-2)
O=C(Nc1cc2c(oc1=O)CCCC2=O)c1cccc(Cl)c1	none
COC(=O)[C@]12C[C@H](CC(=O)NCc3ccccc3)C(=O)N(CCc3ccc(OC)c(OC)c3)C1=C[C@H](C(C)C)O[C@@H]2C1CC1	none (no result: DAX1 inh-2)
O=[N+]([O-])c1cccc(-c2nc3ccccc3s/c2=N/O)c1	none
C=CCN1[C@H](Cc2ccccc2)COc2cc(F)ccc2S1(=O)=O	none (no result: DAX1 inh-2)
Cc1ccc(OCc2ccc(Br)cc2)c([N+](=O)[O-])n1	DAX1 inh-1 4.0, hgDAF12 agonist 18.4 (no result: DAX1 inh-2) | hgDAF12 conf 14.3 | LXRb DAF12 ctr inactive
CC(C=NNc1ccc([N+](=O)[O-])cn1)=Cc1ccccc1	DAX1 inh-1 3.7, DAX1 inh-2 7.5, hgDAF12 agonist 17 | hgDAF12 conf 17 | LXRb DAF12 ctr inactive
Cc1cc(Br)ccc1OCC(=O)NC1CCCC1	none
Cc1occc1C(=O)N/N=C/c1cccc2ccccc12	hcDAF12 agonist 5.8, ssDAF-12 act 1.0, hgDAF12 agonist 21 | hgDAF12 conf 14 | LXRb DAF12 ctr inactive
O=C(Nc1cccc(C(=O)Nc2ccc(Cl)cn2)c1)c1ccccc1	none
COC(=O)c1ccc2nc(-c3ccc(C)cc3)c(Cc3ccccc3OC)n2c1	none (no result: DAX1 inh-2)
CN(C)/C=N/C(=S)Nc1ccc(Cl)cc1	hgDAF12 agonist 14 | hgDAF12 conf 11 | LXRb DAF12 ctr inactive
O=[N+]([O-])c1ccc(/C=C/c2ccc3cccc(O)c3n2)cc1	none
NNC(=O)c1ccc2nc(-c3ccc(Br)cc3)cn2c1	hgDAF12 agonist 14.8 | hgDAF12 conf 17.9 | LXRb DAF12 ctr inactive
CSc1ccccc1C(=O)OCC(=O)NC1CCCCCCC1	none
CN(C(=O)[C@H]1O[C@@H](n2cnc3c(=O)[nH]c(N)nc32)[C@H](O)[C@@H]1O)C1CCCCC1	none (no result: DAX1 inh-2)
Cc1ccc(-c2nc3cccnc3s2)cc1NS(C)(=O)=O	hcDAF12 agonist 6.4, hgDAF12 agonist 14 | hgDAF12 conf inactive | LXRb DAF12 ctr inactive
NC(=O)c1cccc(CC(=O)c2ccccc2)c1	none
